Our source for the outcome values is PubChem BioAssay AID720591 (Broad Institute, 2013).

The structures appear in SMILES notation. Among all 1,200 compounds or so, about 60 (5%) were called active. Not shown: some 1% with an inconclusive outcome.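 The calls were made as follows: active = Decreasing signal and fitted IC50 at most twice the top valid tested dose; inconclusive = Bad fit or a level curve showing 30 to 70% inhibition; inactive = the rest.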 These entries were drawn from the full list. Measured potencies and affinities stand elsewhere.

Sequence of NAD-dependent protein deacylase sirtuin-5, mitochondrial (Homo sapiens) (Q9NXA8 whole entry, looked up): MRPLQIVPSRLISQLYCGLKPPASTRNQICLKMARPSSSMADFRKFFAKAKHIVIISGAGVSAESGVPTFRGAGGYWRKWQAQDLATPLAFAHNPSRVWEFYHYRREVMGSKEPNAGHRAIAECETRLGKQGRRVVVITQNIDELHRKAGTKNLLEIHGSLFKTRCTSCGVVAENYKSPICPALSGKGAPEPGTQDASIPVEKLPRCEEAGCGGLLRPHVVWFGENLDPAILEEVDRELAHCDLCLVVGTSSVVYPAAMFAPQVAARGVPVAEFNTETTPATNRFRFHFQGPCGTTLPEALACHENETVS

This test has as its target NAD-dependent protein deacylase sirtuin-5, mitochondrial (Homo sapiens) (UniProt Q9NXA8). In words: sirtuin-5 deacylation blockers, concentration series – biochemical, fluorescence imaging, cherry-pick, set 5, dose response (AID 720591). To be noted: Purified SirT5, succinyl-peptide AMC, trypsin-coupled fluorescence; series mostly up to 15 µM.
Turning to `Cc1c(C(=O)c2ccc(N(C)C)cc2)c2ccccn2c1CCC#N`, the result was inactive. With `CCc1nonc1NC(=O)c1oc2ccc(Cl)cc2c1C` the entry was “inactive”; with `COc1ccc2c(c1)C(=O)O[C@@H](c1ccccc1)C[C@@H](O)C(=O)CC2`, “inactive”; with `COc1ccc(OC)c(NC(=O)CSc2nnc(CNC(=O)c3cccs3)o2)c1`, “inactive”.

Take `CCOc1ccc(OCC)c(NC(=O)C2CCCN(C(=O)c3ccc(Cl)cc3)C2)c1` (configuration not stated): the call was inactive.

`COc1ccc(C(=O)OC(C)C(=O)NCC2CCCCC2)cc1S(=O)(=O)N1CCOCC1` (configuration not stated): the molecule was called inactive. Regarding `CCC(=O)Nc1cccc(-c2cc3ccccc3oc2=O)c1`, the molecule was called inactive. With `COc1cc2cc(C#N)c(SCC(=O)Nc3cc(C)on3)nc2cc1OC` the entry was “inactive”. With `Cc1ccc(CNC(=O)CCCCCNC(=O)N2CCn3c2nc2ccccc23)cc1` the entry was “inactive”; with `O=C(NC1CCCCC1)c1ccc(S(=O)(=O)c2ccccc2)cc1`, “inactive”. With `CCOC(=O)C1CCN(C(=O)Cn2cc(C(=O)OC)c3ccccc32)CC1` the entry was “inactive”; with `COc1ccc(NC(=O)CN2CCN(c3ccccn3)CC2)cc1Cl`, “inactive”.

Take `COc1ccc(-c2csc3nc(C(C)C)oc(=O)c23)cc1OC`: the result was inactive. Regarding `C=C(C)COc1ccc(-c2ncncc2-c2ccc(OC)cc2)c(O)c1`, the result was inactive. As for `Cn1cc(C(=O)NCCc2ccccc2)c(=O)c2cc(S(=O)(=O)N3CCOCC3)ccc21`, the call was inactive. With `CC(C)c1ccccc1NC(=O)c1cnccn1` the entry was “inactive”; with `O=C(c1ccccc1)c1coc2ccc(O)c(Cl)c12`, “inactive”.

For the molecule `O=C(O)CCC(=O)Nc1ccc(-c2nc3ccc(C(=O)c4ccccc4)cc3[nH]2)cc1`, the result was inactive. For the molecule `Nc1nc(-c2ccc(C(=O)O)cc2)cs1`, the result was inactive.

For `CC(C)(C)C(=O)Oc1cccc(Nc2ncnc3ccccc23)c1`, the outcome was inactive. With `Cc1ccc(S(=O)(=O)NCC(=O)OCC(=O)NCc2ccc(F)cc2)cc1` the entry was “inactive”; with `Cc1nnc(SCC(=O)Nc2ncc3c(n2)CC(c2ccccc2)CC3=O)s1` (configuration not stated), “inactive”; with `Cc1ccc(S(=O)(=O)Nc2ccc(N(C)C)cc2)cc1`, “inactive”. On to `COc1ccc(N2CC(NC(=O)N3CCc4ccccc43)CC2=O)cc1OC` (configuration not stated), for which the result was inactive. As for `CN(C)CCOC(=O)NCC12CC3CC(CC(C3)C1)C2`, the molecule was classed as inactive. With `C[C@@H]1CN([C@@H](C)CO)C(=O)CCCn2nncc2CO[C@H]1CN(C)C(=O)C1CCCCC1`, the molecule was called inactive. With `CCCCCCN1C[C@@H](O)[C@H](n2cc(COC(=O)c3ccccc3)nn2)C[C@@H]1c1ccc(C)cc1` the entry was “inactive”.

As to `C[C@H]1COc2cc(NCCO)ccc2S(=O)(=O)N1`, the call was inactive.

In the case of `Cc1ccc(S(=O)(=O)N2C[C@@H]3CCCC[C@@H]3[C@@H](C)[C@H]2c2cn(Cc3ccccc3)c3ncccc23)cc1`, the call was inactive. With `CCOc1ccccc1NC(=O)CN1c2cccc3cccc(c23)S1(=O)=O` the entry was “inactive”; with `Nn1c(C2CCC2)nc2cc(Cl)ccc2c1=O`, “inactive”. With `CCC(C)C(CO)NCCCn1cnc2c(SC)ncnc21` (configuration not stated) the entry was “inactive”; with `Cc1csc(NC(=O)c2cc3ccccc3o2)n1`, “inactive”. On to `Cc1nc(NC(=O)c2cc3ccccc3o2)sc1C`, for which the call was inactive. Regarding `Cc1ccc(OCCNC(=O)C2CCCCC2)cc1`, the molecule was called inactive. With `Cc1cc(C)c2c(CN3CCOCC3)cc(=O)oc2c1` the entry was “inactive”; with `COc1ccc(CNC(=O)CCn2ccc3cc(S(=O)(=O)N4CCCC4)ccc32)cc1`, “inactive”. For the molecule `COc1ccc(CN(C(=O)c2ccco2)c2ccc(C)cc2)cc1OC`, the outcome was inactive.

Consider `COc1ccc(CN(C(=O)c2ccco2)c2ccccc2)cc1`, for which the molecule was classed as inactive. With `CN1C(=O)[C@H]2[C@@H](C3CC3)N3C(=O)CN(CCO)C(=O)[C@@]3(Cc3ccccc3)[C@H]2C1=O` the entry was “inactive”.

Consider `CCOc1ccc(-c2noc(CCCC(=O)NC3CCCC3)n2)cc1OC`, for which the molecule was called inactive. In the case of `CCCCCNC(=O)C(c1cc2ccccc2o1)n1c(=O)c(-c2ccccc2)nc2ccccc21` (configuration not stated), the outcome was inactive. On to `CCCCCCNC(=O)c1ccc(Br)o1`, for which the molecule was classed as inactive. As to `COc1ccc(CCNC(=O)COC(=O)CCC(=O)c2ccc(F)cc2)cc1OC`, the molecule was called inactive. With `COc1cc(C(=O)NCC2(N(C)C)CCCCC2)ccc1OCc1ccccc1` the entry was “inactive”. On to `Cn1c(NCCCO)nc2c1c(=O)n(Cc1ccccc1F)c(=O)n2C`, for which the molecule was called inactive. Take `CC(=O)c1cc(-c2ccc(F)cc2)n(CCC(=O)NC(C)(C)C)c1C`: the molecule was called inactive. With `COC(CNC(=O)CC1C(=O)N(Cc2ccccc2)C(C)c2nc3ccccc3n21)OC` (configuration not stated) the entry was “inactive”; with `CCCCNC(=O)C[C@@H]1C[C@@]2(C(=O)OC)CC(C)(C)CC=C2N(Cc2ccco2)C1=O`, “inactive”; with `Cc1ccc(S(=O)(=O)N2C[C@@H](C)[C@]3(C2)[C@H](O)[C@H](OC(=O)NCc2ccco2)C[C@H]2C(=O)N(c4ccccc4)C(=O)[C@H]23)cc1`, “inactive”. As for `OC[C@@H]1CN(Cc2cccs2)C[C@H](n2cnc3c(Nc4ccccc4)ncnc32)O1`, the result was inactive. As to `CCc1cc2c(=O)c(-c3nc4ccccc4n3C)coc2c(CN2CCCCC2)c1O`, the result was inactive.

Regarding `Cc1ccc(NC(=O)c2ccc3c(c2)CCN3S(C)(=O)=O)cc1`, the molecule was classed as inactive. `Cc1cc(C)cc(N(C(=O)CCC(=O)Nc2cc(C)on2)C(C(=O)NC2CCCC2)c2ccco2)c1` (configuration not stated): the molecule was classed as inactive. As to `COc1ccc(CC(=O)NCC2CCCN(Cc3ccc(OC(F)(F)F)cc3)C2)cc1` (configuration not stated), the molecule was called inactive.

On to `CCOC(=O)C(Cc1ccc(NC(C)=O)cc1)N1C(=O)c2ccccc2C1=O` (configuration not stated), for which the molecule was classed as inactive. On to `O=C(OCC(=O)N1CCCC1)c1cc(Br)ccc1Cl`, for which the molecule was called inactive. With `Oc1ccc(-c2n[nH]c(C(F)(F)F)c2-c2ccccc2)c(O)c1` the entry was “inactive”.

Consider `COc1ccccc1-c1cc(C(=O)NC(C)C)no1`, for which the outcome was inactive.

Regarding `CC1c2nc3ccccc3n2C(CC(=O)NC2CC2)C(=O)N1Cc1ccccc1` (configuration not stated), the outcome was inactive. Regarding `Cn1c(=O)[nH]c(=O)c2c1nc(N1CCNCC1)n2Cc1ccccc1`, the result was inactive.

On to `Cc1ccc(Cn2c(N3CCN(C)CC3)nc3c2c(=O)[nH]c(=O)n3C)cc1`, for which the result was inactive.

As for `Oc1ccc(-c2nccc(-c3ccc(Cl)cc3Cl)n2)cc1`, the molecule was called inactive. Take `Cc1ccc(-c2nc3c(Cl)cc(C(F)(F)F)cn3c2Cc2cccc(F)c2)cc1`: the call was inactive. With `CC(=O)c1cccc(NC(=O)CCS(=O)(=O)c2ccc(Br)s2)c1` the entry was “inactive”. As for `O=C(Nc1ccc2c(c1)OCCO2)C(c1ccnc2ccccc12)N1CCN(c2ccc(F)cc2)CC1` (configuration not stated), the outcome was inactive. Regarding `C=CC[C@H](CC(=O)N(CCO)Cc1ccccc1)C(=O)N[C@@H](COC(=O)[C@H](CC=C)CC(=O)OC(C)(C)C)Cc1c[nH]c2ccccc12`, the molecule was classed as inactive. Turning to `CSc1nc(N)nc2c1ncn2CC(=O)NCC1CCCO1` (configuration not stated), the call was inactive.

As to `O=C(NCc1ccc(F)cc1)C1CC(=O)N(C2CCCCC2)C1` (configuration not stated), the result was inactive.

Turning to `O=C(Nc1ccccc1Cl)c1cccs1`, the outcome was inactive. Regarding `Cc1cc(C)c(NC(=O)CN(C)C(=O)CNC(=O)c2cccs2)c(C)c1`, the molecule was classed as inactive. `COc1ccccc1CCNS(=O)(=O)c1cc2c3c(c1)C(C)C(=O)N3CCC2` (configuration not stated): the molecule was classed as inactive. In the case of `COc1ccc(Nc2oc(-c3ccco3)nc2S(=O)(=O)c2ccc(F)cc2)cc1`, the molecule was classed as inactive. Regarding `Cc1nn(CC(=O)N(C)C)c(=O)c2ccccc12`, the result was inactive.

Regarding `Cc1ccc(S(=O)(=O)c2nc(Cc3ccccc3)oc2N2CCOCC2)cc1`, the molecule was classed as inactive. With `Cc1ccc(C(C(=O)NC(C)(C)C)N(C(=O)CCC(=O)Nc2ccccn2)c2ccccc2F)cc1` (configuration not stated) the entry was “inactive”; with `CO/N=C(\C(=O)N[C@@H]1C(=O)N2C(C(=O)O)=C(COC(C)=O)CS[C@H]12)c1csc(N)n1` (stereo in doubt), “inactive”. With `Cc1ccc(-c2ccc(=O)n(CC(=O)Nc3ccc4c(c3)OCCO4)n2)cc1` the entry was “inactive”. Take `COc1ccc(N2CCN(C(=O)CN(C)S(=O)(=O)c3cc(C)ccc3OC)CC2)cc1`: the molecule was classed as inactive.

In the case of `N[C@@H](CO)c1nnc([C@H](Cc2ccc(O)cc2)NC(=O)C2CCNCC2)o1`, the call was inactive.

As for `O=S(=O)(CCc1ccncc1)c1ccc(Cl)cc1`, the result was inactive. With `NCC(O)CN(c1ccccc1)c1ccccc1` (configuration not stated) the entry was “inactive”; with `O=C(c1cccc(F)c1)N1CCCC(C(=O)N2CCCCCC2)C1` (configuration not stated), “inactive”. With `O=C(c1cccc(F)c1)N1CCCC(C(=O)N2CCCCC2)C1` (configuration not stated) the entry was “inactive”; with `CC(=O)Nc1ccc(S(=O)(=O)Nc2ccc(-n3cnnn3)cc2)cc1`, “inactive”; with `O=C(Nc1ccc(F)cc1)C1CC(=O)n2ncnc2N1` (configuration not stated), “inactive”. With `C[C@H](CO)N1C[C@H](C)[C@@H](CN(C)Cc2ccccn2)Oc2ncc(Br)cc2C1=O` the entry was “inactive”; with `N#Cc1c(SCC(=O)Nc2nccs2)sc2c(O)cc(=O)[nH]c12`, “inactive”; with `Cc1csc(NC(=O)CSc2sc3c(O)cc(=O)[nH]c3c2C#N)n1`, “inactive”. As to `CC(=O)N1N=C(N)SC12CCCC2`, the outcome was inactive. With `C[C@H]1CN([C@@H](C)CO)C(=O)c2cc(Br)cnc2O[C@H]1CN(C)C(=O)c1ccccn1` the entry was “inactive”. With `C[C@@H]1CN([C@H](C)CO)C(=O)CCCn2nncc2CO[C@H]1CN(C)C(=O)Nc1cccc2ccccc12` the entry was “inactive”; with `CC(C)NC(=O)N(C)C[C@@H]1OCc2cnnn2CCCC(=O)N([C@@H](C)CO)C[C@H]1C`, “inactive”. With `Cc1ccnc(NS(=O)(=O)c2ccc(NC(=O)Cc3ccc(F)cc3)cc2)n1` the entry was “inactive”; with `Cc1noc(C)c1COc1ccc(C(=O)N2CCN(S(=O)(=O)c3cccc(F)c3)CC2)cc1`, “inactive”; with `COc1ccc(NC(=O)CN(c2ccc(Cl)cc2)S(C)(=O)=O)cc1OC`, “inactive”. With `O=C(COC(=O)CC1CC2CCC1C2)NCc1ccccc1` (configuration not stated), the molecule was called inactive. With `O=C(COC(=O)CC1CC2CCC1C2)Nc1ccc(F)cc1` (configuration not stated) the entry was “inactive”; with `COc1ccccc1OCCSc1nc2ccccc2n1CC(O)CO` (configuration not stated), “inactive”; with `COc1cc(C(=O)NCCCc2nc3ccccc3n2Cc2cc(C)ccc2C)cc(OC)c1OC`, “inactive”. With `c1ccc(CCc2nc(-c3ccc(-n4cccc4)cc3)no2)cc1` the entry was “inactive”; with `Cc1ccc(-c2noc(CN(C)C(=O)c3ccc(Br)o3)n2)cc1`, “inactive”.
